Compound activity from PubChem BioAssay.
An excerpt weighted towards active compounds, which were near 10% of everything screened.
NPR1 antag – Natriuretic polypeptide receptor (hNpr1) antagonism - Primary qHTS. Atrial natriuretic peptide receptor 1 (Homo sapiens), P16066. 1.6% of 76,000 active. Potency, µM (series often up to 46.3 µM), without a hit: at the highest dose activity change, negative = inhibition, actives largely listed as inhibitors. HEK293 hNpr1 GloSensor cGMP, ANP-stimulated luminescence; calls by dose curve; further: on the % scale 0 is the no-effect control and ±100 the full control effect; nearly all actives have a fitted effect of over 60% in size
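Compound pre-incubated 30 min at room temperature on GloSensor-loaded HEK293 cells stably carrying hNpr1 and the pGS-40F cGMP biosensor. Stimulation uses hNppA at 0.1 nM final; luminescence is taken at baseline and 20 min post-agonist.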
NIH3T3 tox – Cytotoxic Profiling in NIH 3T3 Cell Line of Diverse Libraries Using Quantitative High-Throughput Screening; NIH 3T3 viability, CellTiter-Glo ATP luminescence, 48-72 h; Potency, µM (top dose mostly 96.7 µM), inactives show at the highest dose activity change, negative = cytotoxicity, actives largely listed as inhibitors; 4.3% of 94,000 active; AID 1345082, 2018; further: on the % scale 0 is the no-effect control and ±100 the full control effect; nearly all actives have a fitted effect of over 55% in size
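Cells were seeded at 400 per well, treated with pin-transferred compound, and kept 48 or 72 hr at 37 °C before CellTiter-Glo addition and luminescence imaging of cellular ATP.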
HEK cytotox – Cytotoxic Profiling in HEK 293 Cell Line of Diverse Libraries Using Quantitative High-Throughput Screening | HEK 293 viability, ATP luminescence (CellTiter-Glo), 48-72 h | 6.6% of 94,000 active | AID 1345083, 2018 | Potency, µM (series often up to 115 µM), for inactives: at the highest dose activity change, negative = cytotoxicity, hits mostly inhibitors; further: on the % scale 0 is the no-effect control and ±100 the full control effect; nearly all actives have a fitted effect of over 60% in size
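Pintool-delivered compounds were incubated with HEK 293 cells (250 cells/well) at 37 degree Celsius for 48 or 72 hr. ATP-dependent luminescence (CellTiter-Glo) then reported remaining viable cells.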
GPT2 inh – Primary qHTS assay for inhibitors of Glutamate pyruvate transaminase 2 (GPT2); Recombinant GPT2, coupled pyruvate oxidase/HRP Amplex Red fluorescence; Potency, µM (titrated, usually from 57.7 µM), inactives show at the top dose activity change, negative = inhibition, usual class: inhibitors; 0.25% of 100,000 active; AID 1671188, 2021; further: on the % scale 0 is the no-effect control and ±100 the full control effect; nearly all actives have a fitted effect of over 60% in size
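Fluorescence read-out: pyruvate from GPT2 turnover coupled to pyruvate oxidase, HRP and Amplex Red (0.2mM ThPP, 0.2U/mL PO and HRP, 50uM Amplex final). Substrates 250uM a-KG, 2mM L-alanine; enzyme 10ng/uL; 30 min RT.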
FLuc inh-1 – Firefly luciferase inhibition profiling of diverse chemical library using quantitative high-throughput screening. 2.5% of 76,000 active. purified P. pyralis luciferase, luminescence, biochemical. AID 1347043, 2019. Potency, µM (highest dose often 115 µM), hits mostly inhibitors; further: on the % scale 0 is the no-effect control and ±100 the full control effect; nearly all actives have a fitted effect of over 65% in size
Target sequence (P08659 whole entry, looked up): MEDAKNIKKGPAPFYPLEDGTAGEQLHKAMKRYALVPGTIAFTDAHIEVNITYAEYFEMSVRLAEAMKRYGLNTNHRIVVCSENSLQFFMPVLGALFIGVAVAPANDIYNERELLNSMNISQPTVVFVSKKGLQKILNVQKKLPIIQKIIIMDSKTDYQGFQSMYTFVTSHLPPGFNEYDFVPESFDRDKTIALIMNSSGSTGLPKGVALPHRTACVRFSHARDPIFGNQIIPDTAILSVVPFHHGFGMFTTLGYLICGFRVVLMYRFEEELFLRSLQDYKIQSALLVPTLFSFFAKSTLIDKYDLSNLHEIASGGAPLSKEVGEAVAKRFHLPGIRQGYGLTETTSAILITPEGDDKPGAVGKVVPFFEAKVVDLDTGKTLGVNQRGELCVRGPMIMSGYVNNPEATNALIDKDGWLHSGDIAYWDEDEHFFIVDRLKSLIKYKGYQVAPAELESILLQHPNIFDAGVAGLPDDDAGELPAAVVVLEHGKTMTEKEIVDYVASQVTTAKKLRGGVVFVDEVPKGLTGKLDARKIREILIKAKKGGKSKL
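Biochemical qHTS: compound (6-point titration) added to 10uM D-luciferin plus 10uM ATP in Tris acetate pH 7.5 buffer with Mg, Tween-20 and BSA, then purified enzyme at 10nM; light output imaged.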
FLuc SDR -ATP – Firefly luciferase (FLuc-C-HiBiT) SDR gain of signal screen - without ATP; shares compounds with FLuc inh-1; Purified FLuc-C-HiBiT, Nano-Glo HiBiT luminescence, no ATP; Potency, µM (series often up to 32.7 µM), inactives show at the highest dose activation (signal gain), hits mostly activators; 7.8% of 1,300 active; AID 1963318, 2024; further: nearly all actives have a fitted effect of over 55% in size
FLuc SDR ATP – Firefly luciferase (FLuc-C-HiBiT) SDR gain of signal screen - plus ATP. shares compounds with FLuc inh-1. purified FLuc-C-HiBiT + ATP, HiBiT complementation luminescence. Potency, µM (titrated, usually from 32.7 µM), for the others: at the highest dose activation (gain of signal), usual class: activators. 8.7% of 1,300 active. AID 1963319, 2024;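 further: signal reports ligand binding via conformational change of the enzyme rather than luciferase catalysis; % of control where 0% means no effect; nearly all actives have a fitted effect of over 55% in size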
FLuc inh-2 – Firefly luciferase (FLuc-C-HiBiT) enzymatic inhibition screen - Functional assay; shares compounds with FLuc inh-1; Potency, µM (series often up to 32.7 µM), inactives show at the highest dose activity change, negative = inhibition, hits mostly inhibitors; AID 1963320, 2024; 42% of 1,300 active; purified FLuc-C-HiBiT enzyme, luciferin luminescence; further: on the % scale 0 is the no-effect control and ±100 the full control effect; nearly all actives have a fitted effect of over 70% in size
An asterisk follows results filed as active; i = inactive; ? = inconclusive; nt = no result given; [ ] = another dose, or the depositor's remark. Unless noted, the call rests on the fitted dose curve; in most records, active means well fitted curve in the direction sought with a large enough effect; inconclusive means small, poorly fitted or top-dose-only effect, or another doubt; inactive means no such curve, though single readings can be large; an effect the other way counts as inactive or inconclusive. Potency means the concentration at half of the fitted maximal effect.

SMILES	NPR1 antag	NIH3T3 tox	HEK cytotox	GPT2 inh	FLuc inh-1	FLuc SDR -ATP	FLuc SDR ATP	FLuc inh-2
CN1CCN(c2ccc(-c3cc4c(ccn4C)c(C(=O)NCCC(N)=O)n3)cc2)CC1	-3.5%[70.6 µM]	79.4µM*	70.8µM*	1.9%[88.5 µM]	7.08µM*	26.2%[49.3 µM]	17.2%[49.3 µM]	14.3µM*
Cc1ccc(C2(O)CCN(C(=O)c3cccc(-c4ncc[nH]4)c3)CC2)nc1	1.0%	-16.5%	-16.2%	-5.4%	i	nt	nt	nt
Clc1ccc(-c2cn3cc(Cc4ccccc4)sc3n2)cc1	nt	nt	nt	nt	nt	29.5%	?	0.785µM*
COCCCNC(=O)c1cccc(-c2ccc(OC)nn2)c1	nt	-15.1%[138 µM]	-3.6%[172 µM]	nt	nt	nt	nt	nt
CCOc1ccc2c(n1)CCN(C(=O)c1ccc(OC)nc1OC)C2	10.2%	-13.8%	-15.6%	i	i	nt	nt	nt
Cc1noc(C2CC3(CCN(C(=O)CCc4ccccc4)CC3)CN2C)n1 (stereo unspecified)	-9.5%	-29.1%	-14.7%	-55.6%	i	nt	nt	nt
COc1ccc(-c2cc3c(cn2)CN(C(C)=O)CCN3)cc1	nt	nt	nt	nt	nt	28.0%[49.3 µM]	18.1%[49.3 µM]	12.8µM*
O=C(CNC(=O)c1cccc(-c2ccsc2)c1)NCC(F)F	nt	-22.4%[138 µM]	-18.3%[172 µM]	-1.0%[88.5 µM]	nt	nt	nt	nt
COc1ccc(-c2cc(N3CCCC(NC(=O)c4cc(OC)cc(OC)c4)C3)n[nH]2)cc1 (stereo unspecified)	-19.0%	?	?	i	5.62µM*	24.5%	17.0%	?
COc1ccc(Nc2ccnc(N3CCN(C(=O)C(C)(C)C)CC3)n2)cc1	nt	?	?	i	nt	nt	nt	nt
COc1cccc(C(=O)N(C)Cc2ccc(F)cc2)c1	0.0%[70.6 µM]	-18.9%[138 µM]	-27.6%[172 µM]	-7.7%[88.5 µM]	i	nt	nt	nt
Cc1ccccc1CN1CC[C@H](c2nc3ccc(F)cc3[nH]2)C1	?	?	35.5µM*	2.5%[88.5 µM]	14.1µM*	11.6%[49.3 µM]	9.7%[49.3 µM]	?
O=C(NC1CCN(CCn2nc3n(c2=O)CCCC3)C1)c1ccc(C(F)(F)F)cc1 (stereo unspecified)	nt	-9.6%	-4.5%	nt	nt	nt	nt	nt
N#Cc1cccc(NC(=O)N2CCC[C@@H](O)[C@H](NC(=O)c3ccc(OCc4ccc(F)cc4)cc3)C2)c1	-7.6%	?	?	-4.0%	i	nt	nt	nt
Cc1ccc(Nc2ncnc3c2nc2n3CCCC2)c(Br)c1	nt	nt	nt	nt	nt	?	?	4.95µM*
CCN1C(=O)CCc2cc(NC(=O)c3ccc(OC(F)(F)F)cc3)ccc21	-2.1%	44.7µM*	50.1µM*	-1.7%	14.1µM*	22.4%	14.6%	?
CC(C)CCNC(=O)c1c(-c2cccnc2)cc(=O)n2c1CCCC2	nt	-27.7%	-18.2%	i	nt	nt	nt	nt
Cc1c(-c2ccc(F)cc2)[nH]c2ccc(CNC(=O)CN3CCOC3=O)cc12	-21.8%	?	?	i	12.6µM*	13.7%	10.5%	?
Cc1cnc(NC(=O)c2ccc3c(c2)OCC(=O)N(C)C3)s1	nt	nt	nt	nt	nt	?	?	14.3µM*
CN1CCN(C(=O)c2cc(-c3ccccc3F)nc3c2cnn3C)CC1	nt	-24.2%[138 µM]	-16.7%[172 µM]	nt	nt	nt	nt	nt
Cc1ccc(NC(=O)C2CCN(C(=O)c3ncn4c3COC(c3ccc(F)cc3)C4)CC2)c(F)c1 (stereo unspecified)	-1.9%	i	-1.2%	i	12.6µM*	14.5%	?	?
Cc1noc(-c2cn(C3CCCN(C(=O)c4cccc5[nH]ccc45)C3)nn2)n1 (stereo unspecified)	-14.6%	-32.2%	?	i	?	nt	nt	nt
Oc1ccccc1CN1CCNc2cc(-c3ccccc3)ncc2C1	-28.6%[70.6 µM]	79.4µM*	79.4µM*	4.4%[88.5 µM]	2.51µM*	?	14.4%[49.3 µM]	?
COc1ccc(C(=O)N2CCCC(c3nc(-c4ccccc4)no3)CCNC(=O)CC2)c(OC)n1 (stereo unspecified)	?	-15.3%	-21.1%	i	7.94µM*	17.4%	15.0%	?
COc1ccc(-c2cn3cc(C(=O)NCCc4ccc(Cl)cc4)nc3s2)cc1	nt	-25.5%	-5.9%	i	nt	nt	nt	nt
SMILES	NPR1 antag	NIH3T3 tox	HEK cytotox	GPT2 inh	FLuc inh-1	FLuc SDR -ATP	FLuc SDR ATP	FLuc inh-2
CCC(=O)N1CCCN(CCN(C)C)c2ccccc21	4.6%	-1.6%	-1.8%	0.1%	i	nt	nt	nt
Cc1nonc1C1CCCN1c1ccc(-c2nc(COc3ccccc3)no2)cn1 (stereo unspecified)	-16.5%	?	?	4.7%	i	nt	nt	nt
O=C(NCC(F)(F)F)c1cn2cc(-c3ccc(C(F)(F)F)cc3)sc2n1	nt	?	?	3.4%	nt	nt	nt	nt
COc1cccc(-n2cc(CN(C)c3ncncn3)cn2)c1	1.3%	-27.3%	-17.0%	0.5%[11.5 µM]	12.6µM*	17.0%	10.6%	-15.6%
CNC(=O)c1ccc2c(c1)OCCN(c1ccccc1)C2	0.9%[70.6 µM]	-25.5%[174 µM]	?	-0.3%[88.5 µM]	i	nt	nt	nt
CC1CCCN(C(=O)c2cc3ccc4cccnc4c3[nH]2)C1 (stereo unspecified)	nt	nt	nt	nt	nt	3.94µM*	2.48µM*	0.556µM*
O=C1CCN(C(=O)[C@@H]2CCCN2C(=O)Nc2ccc3c(c2)OCCO3)CCCCCCN1	2.8%	-11.0%	i	i	i	nt	nt	nt
Fc1ccccc1Cc1cn2cc(-c3ccc(Cl)cc3)nc2s1	nt	nt	nt	nt	nt	20.1%	?	1.57µM*
Cc1cccc(CNC(=O)Cc2csc3ccccc23)c1	nt	nt	nt	nt	nt	15.5%	11.7%	-17.3%
